Drawing on PubChem BioAssay AID1920062 (Sanford-Burnham Center for Chemical Genomics, 2024), this text covers activation for 72 compounds.

Screen size: about 370,000 compounds; about 400 (0.11%) were called active. The sample holds actives, similar compounds and a random draw of the others, so the mix is not that of the screen.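 Rule for the calls: active = activation at 10 µM reaching about 35% in either raw or pattern-adjusted values (limit read from the data); inactive = the rest.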

The assay deals with Atrial natriuretic peptide receptor 2 (Homo sapiens) (UniProt P20594). Put plainly: human GC-B receptor activators, primary screen, HEK293 GC-B cells, cGMP TR-FRET, EC30 CNP (AID 1920062). Particulars: at 10 µM, hits give high values, 0% at EC30 CNP, 100% saturating CNP.
Chain of Atrial natriuretic peptide receptor 2 (Homo sapiens) (P20594 whole entry, looked up): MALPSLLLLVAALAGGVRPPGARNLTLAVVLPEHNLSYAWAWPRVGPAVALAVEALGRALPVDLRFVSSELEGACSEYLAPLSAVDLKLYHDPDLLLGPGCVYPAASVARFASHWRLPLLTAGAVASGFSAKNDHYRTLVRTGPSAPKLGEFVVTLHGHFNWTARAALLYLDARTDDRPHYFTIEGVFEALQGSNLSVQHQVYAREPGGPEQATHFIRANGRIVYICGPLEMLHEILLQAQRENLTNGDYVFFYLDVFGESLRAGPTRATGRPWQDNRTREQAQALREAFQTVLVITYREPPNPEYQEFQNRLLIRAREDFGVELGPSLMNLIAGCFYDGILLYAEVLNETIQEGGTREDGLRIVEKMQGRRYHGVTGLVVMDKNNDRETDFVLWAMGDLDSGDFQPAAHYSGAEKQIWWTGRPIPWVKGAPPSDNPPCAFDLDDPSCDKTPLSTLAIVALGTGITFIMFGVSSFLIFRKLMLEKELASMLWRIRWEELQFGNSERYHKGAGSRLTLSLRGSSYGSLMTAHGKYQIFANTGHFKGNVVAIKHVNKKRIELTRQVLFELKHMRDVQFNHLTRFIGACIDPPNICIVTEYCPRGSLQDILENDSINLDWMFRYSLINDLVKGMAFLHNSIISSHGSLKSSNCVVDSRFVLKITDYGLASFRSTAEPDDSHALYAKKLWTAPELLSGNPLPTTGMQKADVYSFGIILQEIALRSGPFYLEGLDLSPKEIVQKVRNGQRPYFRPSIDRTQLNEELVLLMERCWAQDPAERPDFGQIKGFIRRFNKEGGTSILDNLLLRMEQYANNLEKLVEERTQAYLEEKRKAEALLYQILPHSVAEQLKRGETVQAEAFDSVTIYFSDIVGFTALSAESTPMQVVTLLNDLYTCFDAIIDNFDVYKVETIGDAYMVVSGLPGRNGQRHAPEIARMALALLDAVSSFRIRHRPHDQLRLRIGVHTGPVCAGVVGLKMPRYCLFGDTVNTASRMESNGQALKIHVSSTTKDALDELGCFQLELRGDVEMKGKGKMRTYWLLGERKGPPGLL
On to `COC(=O)c1cc(S(=O)(=O)N2CCN(C(=O)C3CCCO3)CC2)cn1C` (configuration not stated), for which the activation is -2.49% (inactive). With `O=C1CSC(c2cccc(F)c2)N1c1ccc(O)cc1` (configuration not stated), the activation is 2.71% (inactive).

Take `COC(=O)c1ccc2nc(-c3ccc(OC)c(OC)c3)c(Cc3ccccc3)n2c1`: the activation was 20.9% (inactive). Turning to `COc1ccc(CNC(=O)COC(=O)CCS(=O)(=O)c2ccc(C)cc2)cc1OC`, the activation was -7.76% (inactive).

Turning to `C[C@@H]1CN([C@@H](C)CO)C(=O)CCCn2nncc2CO[C@H]1CN(C)Cc1ccc(C(F)(F)F)cc1`, the activation was -5.26% (inactive). Regarding `C/C(COc1ccccc1)=N\NC(=O)c1nnn(-c2nonc2N)c1-c1ccc(C)cc1`, the activation was -1.04% (inactive). Take `CC(C)C(NC(=O)c1c(F)cccc1F)C(=O)NNC(=O)c1ccccc1` (configuration not stated): the activation was 3.58% (inactive). As for `CC(=O)N1C(C)c2ccccc2C(C)(C)CC12CCCCC2` (configuration not stated), the activation was 1.32% (inactive). `Cc1ccc(/C=C(\C#N)C(=O)Nc2cccc3ncccc23)o1`: the activation was -4.94% (inactive). Then `Nc1c(C(=O)NCc2ccccc2)sc2nc3c(cc12)C(=O)CCC3`, with 41.5% (active); and `CC(=O)Nc1ccc(S(=O)(=O)NC2(C(F)(F)F)C(=O)Nc3c2c(=O)[nH]c(=O)n3Cc2ccccc2)cc1` (configuration not stated), with -0.18% (inactive).

`Cc1ccc(CSc2ccc(S(=O)(=O)N3CCCCC3)cn2)cc1`: the activation was -1.29% (inactive). For `Cc1ccccc1C(=O)OC1OC(=O)C(Cl)=C1Nc1ccccc1` (configuration not stated), the activation is 2.61% (inactive). For the compound `O=C1CCC(=O)N(c2ccccc2)N1`, the activation was 0.63% (inactive). With `COC(=O)Cc1c(-c2[nH]c3ccccc3c2CC(=O)OC)[nH]c2ccccc12`, the activation was 36.5% (active). `COc1ccccc1CCCNC(=O)C1CCC(=O)N(CCN2CCOCC2)C1` (configuration not stated): the activation is 0.93% (inactive). As for `NC(=O)C[n+]1cccc(C(N)=O)c1`, the activation is -0.67% (inactive). For `CCCCCN(C(=O)NC(=O)Nc1ccccc1OC)S(C)(=O)=O`, the activation was 0.44% (inactive). For `C=CCn1c(=O)c(C(=O)NCc2ccc3c(c2)OCO3)c(O)c2ccccc21`, the activation was 5.25% (inactive). Regarding `CC(C)(C)c1ccc(C(=O)NCC(=O)OCN2C(=O)c3ccccc3C2=O)cc1`, the activation is -3.65% (inactive). Take `CN(C(=O)CC(NC(=O)c1ccccc1)(c1ccccc1)c1ccccc1)c1ccccc1`: the activation was -19.3% (inactive). Turning to `Cc1cc(Cl)ccc1OCc1nc(-c2ccncc2)no1`, the activation is -5.32% (inactive).

`O/N=C(\c1ccc2c(c1)OCCO2)C1CCCCC1`: the activation is 0.81% (inactive).

For the compound `Nc1nc(SC23CC4CC(CC(C4)C2)C3)ns1`, the activation was -0.97% (inactive). For `CS(=O)(=O)Nc1ccccc1N=C(c1ccccc1)c1ccccc1`, the activation was 4.92% (inactive).

As to `O=C1OCC2=C1C(c1ccccc1)CC(=O)N2c1cccc(F)c1` (configuration not stated), the activation was 3.79% (inactive). With `CCOC(=O)N1CCN(C(=O)CN(C2CCCCC2)S(C)(=O)=O)CC1` the figure was 6.88% (inactive). With `Nn1c(SCC(=O)Nc2ccc(S(N)(=O)=O)cc2)nnc1-c1n[nH]c2c1CCC2` the figure was -3.98% (inactive). Turning to `CCOCCCNC(=O)Cc1cc(=O)[nH]c(=O)[nH]1`, the activation was -0.88% (inactive). As for `O=C(CCSc1ccccc1)N1CCN(c2ccccc2F)CC1`, the activation was -0.35% (inactive).

For the compound `COc1ccc(OC)c(Cc2cnc3nc(N)nc(N)c3c2C)c1`, the activation is -1.38% (inactive). With `COC(=O)c1ccc2nc(-c3ccc(F)cc3)c(Cc3ccc(C)cc3)n2c1` the figure was 41.9% (active). Turning to `Fc1cccc(Cc2c(-c3cccc(Cl)c3)nc3ccc(Br)cn23)c1`, the activation is -1.56% (inactive).

Regarding `CC(C)COC(=O)c1ccc(NC(=O)C2C3C=CC(C3)C2C(=O)O)cc1` (configuration not stated), the activation was 6.16% (inactive). With `COc1ccnc2c1c(=O)n(Cc1cccc(F)c1)c(=O)n2C` the figure was 9.01% (inactive); with `COc1ccccc1C(=O)CSc1nnc(-c2ccccn2)n1-c1ccccc1`, -3.37% (inactive); with `C=C1C2C[C@H](O)C(C)(C)[C@@]2(O)[C@H](O)C[C@]23C[C@@](C)(O)[C@H](CC[C@H]12)[C@H]3O` (some centres not stated), 5.08% (inactive). Take `Nc1nnc(SCC(=O)NCC(=O)Nc2ccc(F)c(F)c2F)s1`: the activation was -0.75% (inactive). For `O=C(Oc1ccc(C(=S)N2CCOCC2)cc1)c1ccc(F)cc1`, the activation was -0.5% (inactive). As to `O=C(CSc1n[nH]c(=O)n1-c1ccccc1)Nc1ccccc1C(F)(F)F`, the activation is -2.36% (inactive).

With `CCN(CC(=O)NCc1cccs1)S(=O)(=O)c1ccc(NC(C)=O)cc1`, the activation was 5.26% (inactive). With `CC1(C)O[C@@H]2[C@H](O1)[C@@H](COS(=O)(=O)O)O[C@H]2n1cnc2c(=O)[nH]cnc21`, the activation was 9.84% (inactive). With `CCOC(=O)Cc1c(C)nc2c(C#N)c(C)nn2c1C` the figure was 6.49% (inactive). Regarding `CC(Oc1ccc(F)cc1F)C(=O)/C=C/N(C)C` (configuration not stated), the activation was 1.84% (inactive). As to `C/C=C/c1ccc(OCCOc2ccc(C=O)cc2OC)c(OC)c1`, the activation was -3.69% (inactive).

Take `CCN(CC(=O)NCCCN1CCOCC1)S(=O)(=O)c1cc(Cl)ccc1Cl`: the activation was -0.24% (inactive).

On to `Cn1c(=O)c2c(nc(N/N=C/c3cccs3)n2Cc2ccc(Br)cc2)n(C)c1=O`, for which the activation is 23.1% (inactive). Turning to `Cc1ccc(NS(=O)(=O)c2ccc(C(=O)NCCCN3CCOCC3)cc2)cc1`, the activation was 1.4% (inactive). `Cc1nc(C(F)(F)F)ccc1C(=O)N1CCC1(C)C(=O)NS(=O)(=O)c1ccc(F)cc1F` (configuration not stated): the activation is 1.28% (inactive).

Turning to `O=C1Nc2ccccc2NC(c2ccc3c(c2)OCO3)=C1N(Cc1ccc(F)cc1)C(=O)c1ccco1`, the activation was -16.8% (inactive). Regarding `CC1=C(C(N)=O)C(c2ccc(F)cc2)n2nc(CCCO)nc2N1` (configuration not stated), the activation is 12.2% (inactive). For the compound `COc1cccc(CC(=O)N2CCN(C(=O)C(=O)c3cccc(C(F)(F)F)c3)CC2)c1`, the activation was 0.51% (inactive). As to `COC(=O)[C@]1(Cc2ccccc2)N[C@H](CN(C)S(=O)(=O)c2ccc(F)cc2)[C@@H]2C(=O)N(Cc3ccccc3)C(=O)[C@@H]21`, the activation is -3.49% (inactive). With `CS(=O)(=O)N(CC(=O)N1CCN(c2cccc(Cl)c2)CC1)c1ccccc1`, the activation was -0.13% (inactive). Then `Cc1ccc(C(=O)N2CCCC(c3ccccc3)=N2)cc1`, with 2.95% (inactive). As for `COc1ccc(C(=O)OC(C)C(=O)NC2CCCC2)cc1S(=O)(=O)N1CCOCC1` (configuration not stated), the activation was -5.5% (inactive). Consider `OC(CCl)CCl`, for which the activation is -3.1% (inactive).

In the case of `CC(=O)C[C@H](O)CC(=O)[C@@H]1OC(=O)[C@@H](C)C/C=C\Cc2ccccc21`, the activation is 5.5% (inactive). As for `O=C(CC1CCCCC1)NCc1ccccc1`, the activation was 0.16% (inactive). Then `CCOc1ccc(-n2cnc3c(=O)[nH]c(N)nc32)cc1`, with 20.7% (inactive). Then `COc1ccc(OC)c(-n2nnnc2SCC(=O)Nc2cc(C)ccc2OC)c1`, with -3.61% (inactive). For the compound `N#Cc1ccc(OCCN2C(=O)NC3(CCSC3)C2=O)cc1` (configuration not stated), the activation was 1.75% (inactive).

For `COCCCN1C(=O)c2ccc(C(=O)OCC(=O)NCc3ccccc3OC)cc2C1=O`, the activation is -7.6% (inactive). Regarding `CCn1c(CNC(=O)c2ccccc2)nnc1SCC(=O)N1CCN(c2ccccc2)CC1`, the activation is 1.17% (inactive).

On to `c1coc(CCNc2ncnc3ccc(-c4ccc5c(c4)OCO5)cc23)c1`, for which the activation was 50.1% (active). `CC(=O)Nc1cccc(-c2cc(NC(C)=O)c3ncc(-c4ccccc4)n3c2)c1`: the activation is 5.87% (inactive). In the case of `O=C(Nc1nccs1)C1CCN(S(=O)(=O)c2ccc(Cl)c(C(F)(F)F)c2)CC1`, the activation was -2.77% (inactive). With `Cc1ccccc1NC(=O)COC(=O)c1ccc(Sc2ncn[nH]2)c([N+](=O)[O-])c1` the figure was -1.97% (inactive); with `COC(=O)[C@@H]1C[C@@]2(O)[C@H](O)[C@H](O)[C@H](O)C[C@H]2N1Cc1ccc(C)s1`, 6.96% (inactive); with `O=C(OCC(=O)N1CCCCCC1)c1cnc(Cl)c(Cl)c1`, 4.57% (inactive). On to `CCCCn1c(N)c(N(CC(C)C)C(=O)c2cccc(S(=O)(=O)N3CCN(C(C)=O)CC3)c2)c(=O)[nH]c1=O`, for which the activation is 4.82% (inactive). For the compound `COc1ccc(OC)c(NC(=O)c2cnn(-c3ccccc3Cl)c2NC(=O)c2ccco2)c1`, the activation is -0.32% (inactive).
